Measured values: PubChem BioAssay (NCATS)
Results filed as inconclusive are left out. Active and inactive are the calls of the source. The call rests on the fitted dose curve; in most records, active means well fitted cell-killing curve with a large enough effect; inconclusive means small, poorly fitted or top-dose-only effect; inactive means no such curve, though single readings can be large or run the other way.

Test: Quantitative High-Throughput drug screen in 47 multiple myeloma cell lines against the NCATS MIPE library collection: NCIH929_DSMZ cell viability assay (AID 1918978); further: nearly all actives have a fitted effect of over 35% in size
Details: NCI-H929 myeloma viability, CellTiter-Glo ATP, 48 h; series mostly up to 45.8 µM
In short: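 ATP-based CellTiter-Glo luminescence after 48 h drug exposure (37 °C, 5% CO2) of 500 myeloma cells per well. DMSO-only wells set 100% viability, media-only wells 0%; MIPE 4.0 library added by pin tool.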
Potency means the concentration at half of the fitted maximal effect.

Question: With Cc1ccc(NC(=O)C2(c3ccc4c(c3)OC(F)(F)O4)CC2)nc1-c1cccc(C(=O)O)c1 as the compound, how does the Potency read?
Answer: 235 nM (active)

Question: Which Potency does the source give for COc1ccc(C(=O)CC2(O)C(=O)Nc3c(Cl)ccc(Cl)c32)cc1 (stereo not given) here?
Answer: 18700 nM (active)

Question: For Cc1ccc(-c2ncn(-c3ccc(Nc4nccc(-c5cccc(N6CCOCC6)c5)n4)cc3)n2)cn1, which Potency is on record?
Answer: 264 nM (active)

Question: Which Potency does the source give for CCCCOc1c(C(=O)c2c(F)cc(C)cc2F)cnc2n[nH]cc12 here?
Answer: 1320 nM (active)

Question: Which Potency does the source give for CC(=O)c1c(C)c2cnc(Nc3ccc(N4CCNCC4)cn3)nc2n(C2CCCC2)c1=O here?
Answer: 20900 nM (active)

Question: Which Potency does the source give for CNC(=O)c1ccc(N2C(=S)N(c3cnc(C#N)c(C(F)(F)F)c3)C(=O)C23CCC3)cc1F here?
Answer: 332 nM (active)

Question: With O=c1[nH]nc(Sc2ncc([N+](=O)[O-])s2)n1-c1ccc2c(c1)OCCO2 as the compound, how does the Potency read?
Answer: 833 nM (active)

Question: With CN(C)CC=CC(=O)Nc1cc2c(Nc3ccc(F)c(Cl)c3)ncnc2cc1O[C@H]1CCOC1 as the compound, how does the Potency read?
Answer: 5260 nM (active)

Question: With Cn1c2ccccc2c2c3c(c4c5ccccc5n(CCC#N)c4c21)CNC3=O as the compound, how does the Potency read?
Answer: 1870 nM (active)

Question: For CC(NCc1ccc2c(c1)nc(NC(=O)c1ccc(-c3cn[nH]c3)s1)n2CC(C)(C)O)C(C)(C)C (stereo not given), which Potency is on record?
Answer: 235 nM (active)

Question: With C#Cc1cccc(Nc2ncnc3cc(OC)c(OCCCCCCC(=O)NO)cc23)c1 as the compound, how does the Potency read?
Answer: 93.5 nM (active)

Question: Which Potency does the source give for CC1(O)CC(c2nc(-c3ccc4ccc(-c5ccccc5)nc4c3)c3c(N)nccn23)C1 (stereo not given) here?
Answer: 187 nM (active)

Question: For CC(=O)OCC(=O)[C@@]1(O)[C@H](C)C[C@H]2[C@@H]3C=C(C)C4=Cc5c(cnn5-c5ccccc5)C[C@]4(C)[C@@H]3[C@@H](O)C[C@@]21C, which Potency is on record?
Answer: 8330 nM (active)

Question: With CC(C)(C)c1cnc(CSc2cnc(NC(=O)C3CCNCC3)s2)o1 as the compound, how does the Potency read?
Answer: 264 nM (active)

Question: Which Potency does the source give for CCS(=O)(=O)c1cccc(-c2cc(C(=O)NC3CCN(C)CC3)c(C)c3[nH]c4ncc(C)cc4c23)c1 here?
Answer: 1180 nM (active)

Question: Which Potency does the source give for Cc1ccc(C(=O)Nc2cccc(C(F)(F)F)c2)cc1-c1ccc2nc(NCCN3CCOCC3)ncc2c1 here?
Answer: 5260 nM (active)

Question: With CNC(=O)c1ccccc1Nc1nc(Nc2ccc(N3CCOCC3)cc2OC)ncc1Cl as the compound, how does the Potency read?
Answer: 166 nM (active)

Question: Which Potency does the source give for OCCCNc1cc(-c2ccnc(Nc3cccc(Cl)c3)n2)ccn1 here?
Answer: 29.6 nM (active)

Question: With CC(C)c1ccccc1Cc1cc(C(=O)Nc2ccc(S(=O)(=O)c3ccccc3C(C)(C)C)cc2)c(O)c(O)c1O as the compound, how does the Potency read?
Answer: 7430 nM (active)

Question: With Cn1cc(-c2[nH]c3cc(NC(=O)[C@H](N)C4CCCCC4)cc4c3c2C=NNC4=O)cn1 as the compound, how does the Potency read?
Answer: 1320 nM (active)

Question: Which Potency does the source give for NC(=O)Nc1cc(-c2cccc(F)c2)sc1C(=O)N[C@H]1CCCNC1 here?
Answer: 2640 nM (active)

Question: With CN(C)Cc1c(C(=O)NCCOc2ccc(C(=O)NO)cc2)oc2ccccc12 as the compound, how does the Potency read?
Answer: 1050 nM (active)

Question: For Cc1[nH]nc2ccc(-c3cncc(OC[C@@H](N)Cc4ccccc4)c3)cc12, which Potency is on record?
Answer: 1480 nM (active)

Question: With COC(=O)[C@]12CCC(C)(C)C[C@@H]1[C@@H]1C(=O)C=C3[C@@]4(C)C=C(C#N)C(=O)C(C)(C)[C@@H]4CC[C@@]3(C)[C@]1(C)CC2 as the compound, how does the Potency read?
Answer: 235 nM (active)

Question: With CC(C)C[C@H](NC(=O)CNC(=O)c1cc(Cl)ccc1Cl)B(O)O as the compound, how does the Potency read?
Answer: 37.2 nM (active)

Question: Which Potency does the source give for O=C(CCCCCCNC(=O)c1cnc(N(c2ccccc2)c2ccccc2)nc1)NO here?
Answer: 5900 nM (active)

Question: With CC(=O)Nc1nc(C)c(-c2ccc(Cl)c(S(=O)(=O)NCCO)c2)s1 as the compound, how does the Potency read?
Answer: 833 nM (active)

Question: Which Potency does the source give for O=C(Nc1cc(C(F)(F)F)cc(C(F)(F)F)c1)c1cc(Cl)ccc1O here?
Answer: 1480 nM (active)

Question: For O=C(Nc1cn[nH]c1-c1nc2ccc(CN3CCOCC3)cc2[nH]1)NC1CC1, which Potency is on record?
Answer: 1180 nM (active)

Question: Which Potency does the source give for CNc1nccc(-c2cccnc2Oc2cc(C(=O)Nc3cccc(C(F)(F)F)c3)ccc2C)n1 here?
Answer: 5260 nM (active)
